In ChEMBL document CHEMBL4888484, “Replenishing the malaria drug discovery pipeline: Screening and hit evaluation of the MMV Hit Generation Library 1 (HGL1) against asexual blood stage Plasmodium falciparum ,using a nano luciferase reporter read-out” (2022):
Out of some 4,800 compounds screened, about 420 (8.8%) showed an effect of 50% or more. This is one part of a sample in which strong results are shown more often than they occur.

Each compound was assayed on Plasmodium falciparum (assay: Confirmatory screen in NF54 nanoGlo assay, in single point, at 2uM, 72h). Conditions: timepoint 72 hour.
Assay type: functional, Erythrocyte
`CC(C)(C)c1nc(CNc2ccc(S(=O)(=O)CCO)cc2)no1` was tested, and the “% Inhibition” value was -9%.
`Cc1ccccc1S(=O)(=O)N1CCN(c2c(C)n(-c3ccccc3)c(=O)n(C)c2=O)CC1` was tested, and the “% Inhibition” value was 1%.
For `CCn1cc(-c2cc(C(F)(F)F)nc(N3CCCC3)n2)cn1`, the “% Inhibition” value was 4%.
With `CC(C)(C)c1nc(Cn2c3c(sc2=O)CCCC3)no1` the “% Inhibition” value was 1%.
For `O=C(Cn1c(=O)n(-c2cc(F)cc(F)c2)c(=O)c2sccc21)NCc1ccc2c(c1)OCO2`, the “% Inhibition” value was -9%.
With `COCCCn1c(NS(=O)(=O)c2ccc3ccccc3c2)c(S(=O)(=O)c2ccc(C)cc2)c2nc3ccccc3nc21` the “% Inhibition” value was 56%.
For `O[C@@H](CNCc1ccsc1C(F)(F)F)c1cc(Cl)c2c(c1)OCCO2`, the “% Inhibition” value was 32%.
For `Cn1cc(C(=O)NCC2CCN(S(=O)(=O)c3cccs3)CC2)cn1`, the “% Inhibition” value was -2%.
`Cc1cc(C)n(-c2nnc(-c3ccccc3)c(-c3ccccc3)n2)n1` was tested, and the “% Inhibition” value was 2%.
`COc1ccc(NC(=O)C2=NN(CC(=O)Nc3cccc(OC)c3)C(=O)CC2)cc1` was tested, and the “% Inhibition” value was -12%.
For `Cc1cc(N)nc(Nc2ccc(Nc3ccccc3)cc2)n1`, the “% Inhibition” value was 87%.
With `O=C(Nc1nn(Cc2ccccc2)cc1Cl)c1cc(-c2ccc(OC(F)F)cc2)[nH]n1` the “% Inhibition” value was 4%.
`COc1ccc(OC)c(NC(=O)Cn2cnc3nc(N4CCOCC4)ncc3c2=O)c1` was tested, and the “% Inhibition” value was 8%.
In the case of `CCC(C)(CC)[C@@](O)(C#CC[N+]1(Cc2ccccc2)CCCCC1)c1ccccc1`, the “% Inhibition” value is reported as 7%.
In the case of `COc1ccc(CCNC(=O)c2cc3n(n2)CCN(Cc2cccc(F)c2)C3=O)cc1OC`, the “% Inhibition” value is reported as 17%.
`CNC(=NCCCOc1cccc(OC)c1)NC` was tested, and the “% Inhibition” value was -6%.
For `Cc1cc(-n2c(C)cc(C(=O)Cn3c(C(F)(F)F)ccc(C(N)=O)c3=O)c2C)no1`, the “% Inhibition” value was 25%.
With `O=C(CCC(=O)Nc1cccnc1)NCc1ccc2c(c1)OCO2` the “% Inhibition” value was -2%.
`Clc1cccc(CNc2cc(-c3ccco3)n[nH]2)c1` was tested, and the “% Inhibition” value was -7%.
`NC(=O)C1CCN(C(=O)Nc2nc(C(F)(F)F)cs2)CC1` was tested, and the “% Inhibition” value was 5%.
`COc1ccc(CCNC(=O)CCCC(=O)NCc2ccccc2)cc1OC` was tested, and the “% Inhibition” value was -14%.
With `CC1CN(S(=O)(=O)CC2CCOC2)c2ccc(F)cc2O1` (stereo not drawn) the “% Inhibition” value was -2%.
`Cc1occc1C(=O)NC1(c2ccccc2)CCOCC1` was tested, and the “% Inhibition” value was -5%.
In the case of `CC(CNc1ccccn1)N1CCOCC1C` (stereo not drawn), the “% Inhibition” value is reported as -5%.
With `CCCn1c(C)nnc1COC(=O)c1ncoc1C` the “% Inhibition” value was -5%.
In the case of `Cc1nccc(NC(=O)C2CCC(F)(F)CC2)c1Cl`, the “% Inhibition” value is reported as -4%.
With `Cc1c(-c2ccc(F)cc2)[nH]c2ccc(CNc3nccc(N(C)C)n3)cc12` the “% Inhibition” value was 29%.
For `COC(CNC(=O)OC(C)(C)C)CC(=O)NC1CC(C)CCC1C(C)C` (stereo not drawn), the “% Inhibition” value was -7%.
For `CCCC[C@H](CC)C(=O)Nc1cc(C)ccn1`, the “% Inhibition” value was 0%.
For `CC1(C)C2CCC13CS(=O)(=O)N=C3C2` (stereo not drawn), the “% Inhibition” value was 3%.
For `Cn1c(-c2ccc(Br)cc2)c[n+](CC(=O)c2ccc(Br)cc2)c1N`, the “% Inhibition” value was -8%.
For `CCn1nccc1CN(C)C(=O)c1cc(C)c(C)s1`, the “% Inhibition” value was 5%.
In the case of `Cc1nc(-c2ccc(N3CCC(NCCCn4ccnc4)CC3)cc2)cs1`, the “% Inhibition” value is reported as 12%.
`CNC(=O)Cc1c(Cl)cccc1Cl` was tested, and the “% Inhibition” value was 1%.
`O=C(Nc1ccccc1-c1nnc[nH]1)c1ccc(F)c(Cl)c1` was tested, and the “% Inhibition” value was -3%.
`CCC(=O)Nc1nc2ccc(NS(=O)(=O)Cc3ccccc3)cc2s1` was tested, and the “% Inhibition” value was -5%.
With `O=C(Nc1ccc(N2CCC(N3CCCCC3)CC2)cc1C(=O)O)c1ccccc1Cl` the “% Inhibition” value was 4%.
`CCc1nc(NS(=O)(=O)c2cc(Cl)sc2Cl)no1` was tested, and the “% Inhibition” value was -4%.
With `Cc1ncccc1C(=O)Nc1cccc(Oc2cccnn2)c1` the “% Inhibition” value was 1%.
In the case of `COc1ccc(-[n+]2c(-c3ccc(-c4ccccc4)cc3)cn3c2COCC3)cc1`, the “% Inhibition” value is reported as 66%.
With `Cc1ccc(Cc2nc(N3CCCN(C(=O)CCc4ccccc4)CC3)c3cnn(-c4ccccc4)c3n2)cc1` the “% Inhibition” value was 1%.
With `CC(NC(=O)N[C@@H]1C=C[C@H](CO)C1)c1ccncc1F` (stereo partly drawn) the “% Inhibition” value was 2%.
In the case of `Cc1noc(Cl)c1CC(=O)N1CCCC(C)(C)CC1`, the “% Inhibition” value is reported as 38%.
In the case of `COc1ccc(C(=O)N2CC[C@H](c3nc(C4CCOCC4)no3)C2)cc1OC`, the “% Inhibition” value is reported as 2%.
With `O=C(Nc1[nH]c(=O)ncc1F)c1coc(-c2ccccc2)n1` the “% Inhibition” value was 80%.
In the case of `COCCN(CC1CN(Cc2ccsc2)CC1c1cccc(F)c1)C(=O)C(C)C` (stereo not drawn), the “% Inhibition” value is reported as 2%.
With `CCn1cc(C)c(C(=O)O)c1CC(=O)NCc1ccc(F)cc1` the “% Inhibition” value was -12%.
With `c1ccc(C2=NN(c3ccc(-c4cc(-c5ccccc5)[n+](-c5ccccc5)c(-c5ccccc5)c4)cc3)[C@H](c3ccccc3)C2)cc1` the “% Inhibition” value was 94%.
In the case of `O=C(Cc1cccs1)NC1CCN(c2nnc3ccc(Cl)cn23)CC1`, the “% Inhibition” value is reported as -12%.
In the case of `Cc1cccc(C)c1OCC(=O)Nc1ccc(-c2nc3cc4ccccc4cc3[nH]2)cc1`, the “% Inhibition” value is reported as 10%.
For `COc1ccccc1N1CCN(C(=O)c2nnn(-c3ccccc3Cl)c2-c2cccnc2)CC1`, the “% Inhibition” value was -2%.
In the case of `CC(C)(C)[C@H]1CCc2c(sc(NC(=O)C3(F)C(F)(F)C(F)(F)C(F)(F)C(F)(F)C3(F)F)c2C#N)C1`, the “% Inhibition” value is reported as 50%.
With `O=C1CCC(=O)N1c1cnn(Cc2ccccc2)c1` the “% Inhibition” value was 1%.
For `c1ccc(Nc2nc(-c3ccccc3)cc(-c3ccccc3)n2)cc1`, the “% Inhibition” value was 3%.
With `Cn1ccnc1C1CC(NC(=O)c2cc3c(s2)CCC3)CCO1` (stereo not drawn) the “% Inhibition” value was 0%.
With `Cn1cc(CNC(=O)NCC2(Cc3ccccc3)CCC2)cn1` the “% Inhibition” value was -4%.
In the case of `CN(c1ncc(S(=O)(=O)c2ccccc2)c(N)n1)C1CCCCC1`, the “% Inhibition” value is reported as -9%.
With `Cc1ccc(S(=O)(=O)Nc2c(S(=O)(=O)c3ccc(C)cc3)c3nc4ccccc4nc3n2C[C@H]2CCCO2)cc1` the “% Inhibition” value was 52%.
For `Cn1ccnc1CN1CCC[C@@](O)(CNS(=O)(=O)c2cccs2)CC1`, the “% Inhibition” value was -10%.
In the case of `Cc1ccc(C2=NC3(CCCC3)NC2=O)cc1`, the “% Inhibition” value is reported as 3%.
In the case of `O=C(C1CCCC2CCCCC21)N1CCN(c2ncccn2)CC1` (stereo not drawn), the “% Inhibition” value is reported as -8%.
In the case of `COc1cc(-c2nc3ccccc3s2)ccc1OCc1cccc2ccccc12`, the “% Inhibition” value is reported as -7%.
For `Nc1ncn(C(=O)c2ccc(Cl)cc2)n1`, the “% Inhibition” value was -14%.
For `CN(CC#N)C(=O)c1ccc(Br)cc1Br`, the “% Inhibition” value was -12%.
In the case of `Cc1c(N=C2NC3(CCCCC3)Cc3ccccc32)c(=O)n(C)n1-c1ccccc1`, the “% Inhibition” value is reported as -1%.
`N#Cc1c(NC(=O)CN2CCC[C@@H]2CO)sc2c1CCCCC2` was tested, and the “% Inhibition” value was 1%.
For `O=C(NC(c1ccccc1)c1ccccc1)C1=COCCO1`, the “% Inhibition” value was -9%.
In the case of `Cc1ccc(S(=O)(=O)N2CC[C@H](CC(=O)NCc3ccccc3)C2)cc1C`, the “% Inhibition” value is reported as -16%.
